# Data: PubChem BioAssay (EPA / NIEHS)
# Active and inactive are the calls of the source. Rule for the calls: active = hit-call score of the fitted dose curve at least 0.9, where 1 is the maximum; inactive = score below 0.9.
# Assay: CCTE_Shafer_MEA_acute_burst_number: CCTE's Neural Acute Assay for Single-Electrode Bursts, Shafer Lab (AID 2284013)
# Outline: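 Percent change in single-electrode burst number per well, from 40-min recordings taken before and after adding compound (0.03-40 uM) to primary rat cortical neurons on MEA plates at DIV 13 or 15, 37 C.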
row,Structure (SMILES),outcome
1,c1ccc(NNc2ccccc2)cc1,inactive
2,O=C(Oc1ccc(Br)cc1)N1CCN2CCC1CC2,inactive
3,CCN(CC)N=O,inactive
4,ClC1=C(Cl)[C@]2(Cl)[C@H]3[C@H]([C@@H]4C=C[C@H]3C4)[C@@]1(Cl)C2(Cl)Cl,inactive
5,N#CC(Br)Br,inactive
6,ClCCOCCCl,inactive
7,CCN(CC)CCO,inactive

# Assay: CCTE_Shafer_MEA_acute_burst_duration_mean: CCTE's Neural Acute Assay for Mean Burst Duration, Shafer Lab (AID 2284014);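 note: hits are decreases in mean burst duration relative to DMSO controls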
# Outline: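 Rat cortical cultures, DIV 13/15; 40 min baseline, then 40 min with compound (0.03-40 uM), 37 C. Spikes: 300-5000 Hz band-pass, 8x rms threshold. Read-out: % change in mean single-electrode burst duration, DMSO-referenced, loss direction.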
row,Structure (SMILES),outcome
1,c1ccc(NNc2ccccc2)cc1,inactive
2,O=C(Oc1ccc(Br)cc1)N1CCN2CCC1CC2,inactive
3,CCN(CC)N=O,inactive
4,ClC1=C(Cl)[C@]2(Cl)[C@H]3[C@H]([C@@H]4C=C[C@H]3C4)[C@@]1(Cl)C2(Cl)Cl,inactive
5,O=Cc1ccco1,inactive
6,N#CC(Br)Br,inactive
7,ClCCOCCCl,inactive
8,CCN(CC)CCO,inactive

# Assay: CCTE_Shafer_MEA_acute_interburst_interval_mean: CCTE's Neural Acute Assay for Mean Interburst Interval, Shafer Lab (AID 2284016);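 note: percent change of mean interburst interval versus each well's own pre-dose baseline; curves fitted for decrease in interburst interval relative to DMSO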
# Outline: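 Percent change in mean single-electrode interburst interval was calculated per well from 40 min recordings before and after compound (0.03-40 uM). Recordings were made at 37 C on rat cortical cultures at DIV 13 or 15, with spikes detected at 8x rms threshold.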
row,Structure (SMILES),outcome
1,c1ccc(NNc2ccccc2)cc1,inactive
2,O=C(Oc1ccc(Br)cc1)N1CCN2CCC1CC2,inactive
3,CCN(CC)N=O,inactive
4,ClC1=C(Cl)[C@]2(Cl)[C@H]3[C@H]([C@@H]4C=C[C@H]3C4)[C@@]1(Cl)C2(Cl)Cl,inactive
5,O=Cc1ccco1,inactive
6,N#CC(Br)Br,inactive
7,ClCCOCCCl,inactive
8,CCN(CC)CCO,inactive

# Assay: CCTE_Shafer_MEA_acute_burst_percentage_mean: CCTE's Neural Acute Assay for Percentage of Spikes in a Burst, Shafer Lab (AID 2284017)
# Outline: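 Well-level mean burst percentage from a 40-min recording after compound (0.03-40 uM) expressed as percent change from a 40-min baseline at 37C. Cultures: primary rat cortical neurons on MEA, dosed on DIV 13 or 15; fitted downward relative to DMSO.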
row,Structure (SMILES),outcome
1,O=C(Oc1ccc(Br)cc1)N1CCN2CCC1CC2,inactive
2,CCN(CC)N=O,inactive
3,ClC1=C(Cl)[C@]2(Cl)[C@H]3[C@H]([C@@H]4C=C[C@H]3C4)[C@@]1(Cl)C2(Cl)Cl,inactive
4,O=Cc1ccco1,inactive
5,N#CC(Br)Br,inactive
6,ClCCOCCCl,inactive
7,CCN(CC)CCO,inactive

# Assay: CCTE_Shafer_MEA_acute_burst_percentage_std: CCTE's Neural Acute Assay for Standard Deviation of Burst Percentage, Shafer Lab (AID 2284018);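 note: fitted in the negative direction so actives lower burst percentage SD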
# Outline: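 Rat primary cortical neurons on 48-well MEAs, DIV 13 or 15, 37 C. 40-min baseline then 40-min recording with compound (0.03-40 uM); well-level SD of per-electrode burst spike percentage, expressed as percent change from baseline.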
row,Structure (SMILES),outcome
1,c1ccc(NNc2ccccc2)cc1,inactive
2,O=C(Oc1ccc(Br)cc1)N1CCN2CCC1CC2,inactive
3,CCN(CC)N=O,inactive
4,ClC1=C(Cl)[C@]2(Cl)[C@H]3[C@H]([C@@H]4C=C[C@H]3C4)[C@@]1(Cl)C2(Cl)Cl,inactive
5,O=Cc1ccco1,inactive
6,N#CC(Br)Br,inactive
7,ClCCOCCCl,inactive
8,CCN(CC)CCO,inactive

# Assay: CCTE_Shafer_MEA_acute_per_network_burst_spike_number_std: CCTE's Neural Acute Assay for Standard Deviation of Number of Spikes in a Network Burst, Shafer Lab (AID 2284020);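 note: fitted for decrease in spike-number SD versus DMSO so actives lower it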
# Outline: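 Rat cortical cultures, DIV 13/15, 37 C; 20-min stabilisation, 40-min baseline, compound 0.03-40 uM, 40-min re-record. Spikes detected at 8x rms noise (300-5000 Hz band-pass). Readout: % change from baseline in per-burst spike-number SD.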
row,Structure (SMILES),outcome
1,c1ccc(NNc2ccccc2)cc1,inactive
2,O=C(Oc1ccc(Br)cc1)N1CCN2CCC1CC2,inactive
3,CCN(CC)N=O,inactive
4,ClC1=C(Cl)[C@]2(Cl)[C@H]3[C@H]([C@@H]4C=C[C@H]3C4)[C@@]1(Cl)C2(Cl)Cl,inactive
5,O=Cc1ccco1,inactive
6,N#CC(Br)Br,inactive
7,ClCCOCCCl,inactive
8,CCN(CC)CCO,inactive
